Results taken from the supplement of paper PMC3334620.
Over roughly 33,000 sequences, “E-score (-0.5 to 0.5)” has its median near -0.017; the highest 2% begin near 0.3. This is one part of a sample in which the highest values are shown more often than they occur.

These sequences were tested against T1, Sut1 (UniProt P53032) (assay: PBM E-score (8-mer binding enrichment) (E-score (-0.5 to 0.5)); higher = stronger / more preferred TF binding). Conditions: protein concentration: 200 nM; construct: GST-full length.
T1 sequence: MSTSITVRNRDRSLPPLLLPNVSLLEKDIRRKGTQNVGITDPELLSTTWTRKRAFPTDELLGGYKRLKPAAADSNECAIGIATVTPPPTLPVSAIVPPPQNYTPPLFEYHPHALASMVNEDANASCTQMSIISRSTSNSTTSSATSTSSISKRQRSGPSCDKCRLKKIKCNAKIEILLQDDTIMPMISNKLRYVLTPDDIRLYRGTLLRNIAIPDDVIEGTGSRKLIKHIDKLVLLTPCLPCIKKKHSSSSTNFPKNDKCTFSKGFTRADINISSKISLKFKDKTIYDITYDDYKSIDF
Method: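 Universal 'all 10-mer' protein binding microarrays (Agilent AMADID 015681) probed with GST-tagged S. cerevisiae TFs (full-length or DBD) made by in vitro transcription/translation (PURExpress), about 100-200 nM. Bound TF was detected with fluorescent anti-GST. Each ungapped 8-mer (which stands for itself and its reverse complement) is scored by the PBM enrichment score (E-score), a modified Wilcoxon-Mann-Whitney statistic from -0.5 to +0.5, computed with the Universal PBM Analysis Suite. Scale: above 0.35 generally sequence-specific binding.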

Sequence | PBM E-score
AAAAGTCT | 0.102
CGAGTTTA | 0.0867
CGCCGTTC | -0.157
GTGAACCA | 0.00963
GAGTCGGA | 0.324
ATCCGCGA | -0.0287
CCTACTCA | 0.021
CAACCGGG | -0.129
CACGGACA | 0.153
ATCTCCAA | 0.158
ACTTCAAG | 0.0849
ACGGAGGC | -0.0143
GGGGGTTA | -0.405
CTAACTAA | 0.142
CACCGTGC | -0.263
GTTCCGGA | 0.342
GGCCGGAC | 0.302
TGGAGAAA | -0.00929
AAACGGAG | 0.37
AAACCTAT | 0.123
GCTCCCCC | -0.444
ACCGGAGT | 0.492
GATTTGAA | 0.142
CATATGCG | -0.0808
CTTTCGTA | 0.0877

Sequence | PBM E-score
CGGAGTGA | 0.451
ACTCCGCA | 0.473
GTCCACTA | -0.0452
GACCGGCA | -0.308
AAAATTAA | 0.221
ACTTAGCC | -0.129
ACCAAACT | -0.0181
CATACGGC | -0.156
CCCAAAAG | -0.0557
CATGTCCC | -0.1
AACAATAC | 0.0474
AGCCTTCC | -0.158
GAATGTCC | 0.282
ATATAAAT | 0.325
ATAAAAAT | 0.252
TAATATAA | 0.306
CTATCTCC | 0.114
GAACGTGC | -0.234
AGTCCGGC | 0.467
ATAGCCCC | -0.325
GCTCCGCA | 0.227
ACGCGGCC | -0.273
AGTCCGCA | 0.441
AGCCTAGA | -0.224
CTCCGAAG | 0.457

Sequence | PBM E-score
AAGGCCAG | -0.00339
AGCTATGC | -0.227
GGTTCGAA | 0.14
CCGGCCGA | 0.0979
CCCCGACA | 0.0397
AATCGGAT | 0.183
CCGGAGAA | 0.397
CCGTACTA | 0.297
ATTAGACC | -0.183
TCAGGACA | -0.0448
GGTAATAA | 0.188
GCTTCGCA | -0.197
GCCGATAA | 0.00363
CCCGTTAA | -0.176
ACGCTAAC | -0.22
CGGAATAC | 0.325
GACCCCGA | 0.0897
AGCGGTAT | 0.0737
CCTTGAAG | -0.0873
AGTCAGCA | -0.0199
ATTTAATC | 0.307
CCTCCGAA | 0.121
CCAGAAAC | -0.0561
GCCCGACA | -0.106
GCGCAAGC | -0.234

Sequence | PBM E-score
AACAATAA | 0.192
ATCGATGG | -0.0596
CTCCCGAA | -0.0868
ATTATAAG | 0.193
ATTCCCTA | 0.11
AATGTGAG | 0.13
GCCGGCGC | 0.089
CAGTCGAG | -0.103
ACCCGGAG | 0.416
AGAACCTC | -0.0985
TGTCAGAA | -0.0161
ATTTCGGG | 0.0466
TCAACGGA | 0.246
AATCTCCC | -0.268
TATAAAAA | 0.318
CTAATATA | 0.225
AGCTGGCA | -0.241
AAACTCCA | 0.297
AATCGGCC | -0.109
CTGCTATC | 0.134
AGGGGTGG | -0.277
ACGTACTA | -0.0235
AACCCCCG | -0.193
TATCCGCA | 0.169
GGAACTAC | -0.062

Sequence | PBM E-score
AGGTCTTC | -0.256
CGGACAAG | 0.22
GGGAAATA | 0.0403
AGATATTA | 0.211
GCAGTAAC | -0.144
AGATATAG | 0.18
ACTGCTTA | 0.0551
TGAACCCA | -0.00171
GGGTTAAC | 0.0764
ACAACTCT | 0.0085
CTTATGTA | 0.16
AATTAAAC | 0.329
AATTATAA | 0.335
TACTAATA | 0.181
CAGTTGGG | -0.207
GAAACTTA | 0.307
ACAAATAG | 0.113
ACCACACA | 0.109
ACGGACCA | 0.277
CCGCGGAG | 0.308
CTCGGAAG | 0.174
GTCGCAAA | 0.131
GCGGAAAA | 0.174
AAATTCCA | 0.241
AAAACGCA | -0.0411

Sequence | PBM E-score
ATGACAAT | 0.198
AACGGAGA | 0.359
GCAAGAGA | -0.196
ACTTAAAA | 0.307
ATCCGGGC | 0.127
CGGCGGTA | 0.14
GAGAAGGA | -0.0992
ACTCGGCT | -0.079
GGCTTACA | 0.0643
GACTTCAC | -0.00592
ATAACTCC | 0.365
GTGCAGGA | -0.23
AGTCCGCG | 0.435
CATTTCAA | 0.275
AAGAAAAA | 0.319
ATGTCCGG | 0.451
CTAACCTA | 0.0178
TATATATA | 0.381
CAGTCCGA | 0.411
CATAAATA | 0.168
AGATTCAT | 0.0265
AACGGAAA | 0.327
AGACGAGG | -0.182
CGCTGTAA | 0.00093
ACCGGAGC | 0.353

Sequence | PBM E-score
TAGTCCCA | -0.21
TTGATAAA | 0.328
ACACTCGA | -0.106
AATATATA | 0.325
CAAGAGAA | 0.0231
TACGGAGA | 0.32
ATGGTCGG | 0.0544
AGTCAAAC | -0.135
CGACAGCA | -0.0542
ATTTTACC | 0.352
AAGCATTC | 0.0319
GCGGAGGA | -0.161
TATAATCA | 0.203
GCTCCAGA | -0.199
CTTGAAAA | 0.0874
ACATATAC | 0.088
AATAATAC | 0.202
AAATCCGT | 0.149
CTCCGTTC | 0.32
GAAACTAC | 0.145
GTTATATA | 0.286
GAACGGAA | 0.166
TATATTGA | 0.332
CCAAGTTC | -0.107
